Each structure is given as a SMILES string. Out of some 3,200 compounds screened, about 110 (3.4%) showed an effect of 50% or more. Many of the other results were omitted from the sample, so strong results are more common in it than they were.

From publication PMC11995724, “Antibiotic target discovery by integrated phenotypic and activity-based profiling of electrophilic fragments” (Cell chemical biology, 2025) come the findings set out here.

The subject of the test is T1, V. cholerae SAD30.
T1 construct: SAD30
Further details: species or system S. aureus MSSA476 (TSB) or V. cholerae SAD30 (LB); 384-well bacterial growth screen at 25 uM, OD600 relative to DMSO control. Particulars: relative growth, OD600, LB; 25 µM; inhibitor.
As for `CC(C)C(=O)Nc1ccc(C(=O)CCl)cc1` [10-D04, N-[4-(2-chloroacetyl)phenyl]-2-methylpropanamide], the “% of control remaining” value is 37.405%.
The result for `C=CC(=O)NC(=O)NCc1ccccc1` [1-I04, 1-benzyl-3-(prop-2-enoyl)urea] reads 96.861%; that for `C=CC(=O)Nc1sc2c(c1C(N)=O)CCCCC2` [1-F21, 2-(prop-2-enamido)-4H,5H,6H,7H,8H-cyclohepta[b]thiophene-3-carboxamide], 88.1913%; that for `C=CC(=O)NC1CC(C)Cc2cc(OC)ccc21` (stereo not drawn) [3-L17, N-(6-methoxy-3-methyl-1,2,3,4-tetrahydronaphthalen-1-yl)prop-2-enamide], 87.3259%.
Next, `COc1ccc(OC)c(N2C(=O)C=CC2=O)c1` [10-N15, 1-(2,5-dimethoxyphenyl)-2,5-dihydro-1H-pyrrole-2,5-dione]: 24.7808%.
The result for `Cc1nc2n(n1)CCN(C(=O)C(C)Cl)C2` (stereo not drawn) [5-A04, 2-chloro-1-{2-methyl-5H,6H,7H,8H-[1,2,4]triazolo[1,5-a]pyrazin-7-yl}propan-1-one] reads 108.438%; that for `C=CC(=O)N1CCCn2cccc2C12CCOCC2` [1-A22, 1-{2',3',4',5'-tetrahydrospiro[oxane-4,1'-pyrrolo[1,2-a][1,4]diazepin]-2'-yl}prop-2-en-1-one], 107.922%.
Regarding `Cc1c(Cl)cccc1NC(=O)C(C)Cl` (centres unmarked) [6-I10, 2-chloro-N-(3-chloro-2-methylphenyl)propanamide], the “% of control remaining” value is listed as 83.2686%.
As for `C=CC(=O)N1CCC(n2ncc3ccccc32)CC1` [1-K22, 1-[4-(1H-indazol-1-yl)piperidin-1-yl]prop-2-en-1-one], the “% of control remaining” value is on record as 95.6652%.
For the compound `CC(Cl)C(=O)Nc1ccccc1[N+](=O)[O-]` (centres unmarked) [4-G18, 2-chloro-N-(2-nitrophenyl)propanamide], the “% of control remaining” value was determined as 96.0966%.
The result for `O=C(CCl)Nc1c(Cl)cc(Cl)cc1Cl` [5-B16, 2-chloro-N-(2,4,6-trichlorophenyl)acetamide] reads 98.3503%; that for `O=C(CCl)Nc1cccc(Oc2ccccc2)c1` [4-P19, 2-chloro-N-(3-phenoxyphenyl)acetamide], 96.6142%.
Turning to `Cc1ccc(C=C(C#N)C(=O)NCc2ccco2)o1` [8-P19, 2-cyano-N-[(furan-2-yl)methyl]-3-(5-methylfuran-2-yl)prop-2-enamide], the “% of control remaining” value is recorded as 80.6934%.
Next, `C=CC(=O)Nc1cc(NC(=O)C2CCC2)ccc1F` [2-E10, N-[4-fluoro-3-(prop-2-enamido)phenyl]cyclobutanecarboxamide]: 92.0486%.
Turning to `CSc1ccc(C(=O)CCl)cc1` [10-E07, 2-chloro-1-[4-(methylsulfanyl)phenyl]ethan-1-one], the “% of control remaining” value came to 0%.
The result for `CC(NC(=O)C(C#N)=Cc1ccco1)c1cccc(-n2cccn2)c1` (stereo not drawn) [9-J04, 2-cyano-3-(furan-2-yl)-N-{1-[3-(1H-pyrazol-1-yl)phenyl]ethyl}prop-2-enamide] reads 81.5092%.
The result for `O=C(CCl)Cc1ccc(C(F)(F)F)cc1` [10-C19, 1-chloro-3-[4-(trifluoromethyl)phenyl]propan-2-one] reads 79.6415%.
The result for `O=C(CCl)c1sccc1Cl` [10-K11, 2-chloro-1-(3-chlorothiophen-2-yl)ethan-1-one] reads 0%; that for `Cc1ccc(F)cc1NC(=O)CCl` [4-O03, 2-chloro-N-(5-fluoro-2-methylphenyl)acetamide], 106.103%.
For `CC(Cl)C(=O)Nc1c(C(C)C)cccc1C(C)C` (centres unmarked) [4-B15, N-[2,6-bis(propan-2-yl)phenyl]-2-chloropropanamide], the “% of control remaining” value turned out to be 91.4384%.
The result for `C=CC(=O)N1CCC(C(=O)N[C@]2(C(=O)OC)CC[C@@H](C)CC2)CC1` [3-E17, methyl (1r,4r)-4-methyl-1-[1-(prop-2-enoyl)piperidine-4-amido]cyclohexane-1-carboxylate] reads 101.088%; that for `CC(Cl)C(=O)N(C)CCOc1ccc(Cl)cc1` (centres unmarked) [6-C12, 2-chloro-N-[2-(4-chlorophenoxy)ethyl]-N-methylpropanamide], 74.0165%.
The result for `O=C(CCl)c1ccc2[nH]c(=O)[nH]c2c1` [10-I14, 5-(2-chloroacetyl)-2,3-dihydro-1H-1,3-benzodiazol-2-one] reads 105.513%; that for `N#CC(=Cc1ccc(C#N)cc1)C(=O)Nc1cccc(Cl)c1Cl` [8-J05, 2-cyano-3-(4-cyanophenyl)-N-(2,3-dichlorophenyl)prop-2-enamide], 72.9436%; that for `Cc1ccc(NC(=O)CCl)c([N+](=O)[O-])c1` [4-A07, 2-chloro-N-(4-methyl-2-nitrophenyl)acetamide], 105.068%.
Consider `O=C(CCl)NC(c1cc(F)ccc1F)C(F)F` (stereo not drawn) [7-F22, 2-chloro-N-[1-(2,5-difluorophenyl)-2,2-difluoroethyl]acetamide], for which the “% of control remaining” value worked out at 92.5161%.
Consider `CCOc1ccc(C(=O)CCl)cc1` [10-F12, 2-chloro-1-(4-ethoxyphenyl)ethan-1-one], for which the “% of control remaining” value is given as 15.1179%.
Next, `C=CC(=O)Nc1cc(NC(=O)c2ccc([N+](=O)[O-])o2)ccc1F` [3-J04, N-[4-fluoro-3-(prop-2-enamido)phenyl]-5-nitrofuran-2-carboxamide]: -0.1875%; `C=CC(=O)N(Cc1ccc(F)cn1)c1cnn(C2CCCC2)c1C` [1-D11, N-(1-cyclopentyl-5-methyl-1H-pyrazol-4-yl)-N-[(5-fluoropyridin-2-yl)methyl]prop-2-enamide]: 86.846%.
The result for `COc1ccc(C2=NN(C(=O)CCl)C(c3ccco3)C2)cc1` (stereo not drawn) [4-N19, 2-chloro-1-[5-(furan-2-yl)-3-(4-methoxyphenyl)-4,5-dihydro-1H-pyrazol-1-yl]ethan-1-one] reads 106.103%.
The result for `C=CC(=O)N[C@H]1CCN(S(=O)(=O)c2ccccc2)C1` [3-P11, N-[(3S)-1-(benzenesulfonyl)pyrrolidin-3-yl]prop-2-enamide] reads 106.205%; that for `CC(Cl)C(=O)NCCc1nc2cc(F)ccc2s1` (centres unmarked) [7-P11, 2-chloro-N-[2-(5-fluoro-1,3-benzothiazol-2-yl)ethyl]propanamide], 81.4142%; that for `COc1cccc(NC(=O)C(C)Cl)c1` (centres unmarked) [6-I03, 2-chloro-N-(3-methoxyphenyl)propanamide], 100.863%.
Turning to `COc1ccc(C(=O)C(C)Cl)c(OC)c1` (stereo not drawn) [10-J17, 2-chloro-1-(2,4-dimethoxyphenyl)propan-1-one], the “% of control remaining” value amounted to 98.0323%.
Next, `COc1ccc(NC(=O)C(C)Cl)c([N+](=O)[O-])c1` (centres unmarked) [6-B08, 2-chloro-N-(4-methoxy-2-nitrophenyl)propanamide]: 90.3972%; `Cc1cc(C(=O)CCl)c(C)s1` [10-K16, 2-chloro-1-(2,5-dimethylthiophen-3-yl)ethan-1-one]: 28.6772%.
Next, `Cc1cccc(C=C(C#N)C(=O)Nc2ccc(C(=O)O)cc2)c1` [8-M21, 4-[2-cyano-3-(3-methylphenyl)prop-2-enamido]benzoic acid]: 75.7988%; `O=C1C=CC(=O)N1c1ccccc1Sc1ccccc1` [10-K12, 1-[2-(phenylsulfanyl)phenyl]-2,5-dihydro-1H-pyrrole-2,5-dione]: 28.0538%; `N#CC(=Cc1cc2ccccc2o1)C(=O)NCc1ccco1` [9-O08, 3-(1-benzofuran-2-yl)-2-cyano-N-[(furan-2-yl)methyl]prop-2-enamide]: 80.4215%.
In the case of `CC(Cl)C(=O)N1CCN(Cc2ccc3ccccc3n2)CC1` (centres unmarked) [7-A15, 2-chloro-1-{4-[(quinolin-2-yl)methyl]piperazin-1-yl}propan-1-one], the “% of control remaining” value turned out to be 80.0925%.
Next, `O=C(CCl)NCCCC1CCCCC1` [6-O05, 2-chloro-N-(3-cyclohexylpropyl)acetamide]: 100.256%; `CCC(=O)Nc1ccc(C(=O)CCl)cc1` [10-C03, N-[4-(2-chloroacetyl)phenyl]propanamide]: 111.903%; `N#Cc1cc([N+](=O)[O-])ccc1NC(=O)CCl` [4-O09, 2-chloro-N-(2-cyano-4-nitrophenyl)acetamide]: 91.611%.
As to `O=C1C=CC(=O)N1c1cc([N+](=O)[O-])ccc1Cl` [10-H15, 1-(2-chloro-5-nitrophenyl)-2,5-dihydro-1H-pyrrole-2,5-dione], the “% of control remaining” value came to 28.2096%.
The result for `Cc1cc(C(=O)CCl)c(F)cc1F` [10-O03, 2-chloro-1-(2,4-difluoro-5-methylphenyl)ethan-1-one] reads 34.9114%.
The result for `Cc1ccc(C(=O)C(C)Cl)cc1C` (centres unmarked) [10-B20, 2-chloro-1-(3,4-dimethylphenyl)propan-1-one] reads 99.2792%.
The result for `COc1cccc([C@H]2C[C@H](N(C)C(=O)C(C)Cl)C2)c1` (some centres unmarked) [6-B17, 2-chloro-N-methyl-N-[(1r,3r)-3-(3-methoxyphenyl)cyclobutyl]propanamide] reads 89.6388%.
